What all share (assay): NCI-60 one-dose screen, 48 h (100 = growth as untreated, 0 = no growth, -100 = all killed)
One assay concerns A549/ATCC NSCLC. Conditions: 10 µM unless noted.
The subject of another assay is DU-145 prostate. The conditions noted are these: 10 µM unless noted.
A further assay has as its system K-562 leukemia. The conditions noted are these: 10 µM unless noted.
Another assay has as its system RXF 393 renal. The conditions noted are these: 10 µM unless noted.
Another assay relates to SF-295 CNS. Conditions: 10 µM unless noted.
A further assay has as its system UACC-257 melanoma. Conditions: 10 µM unless noted.
A further assay relates to HT29 colon. The conditions noted are these: 10 µM unless noted.
The next assay relates to SNB-75 CNS. Conditions: 10 µM unless noted.
For a further assay, the system named is SK-MEL-2 melanoma. The conditions noted are these: 10 µM unless noted.
The subject of another assay is ACHN renal. Conditions: 10 µM unless noted.
The next assay has as its system CAKI-1 renal. The conditions noted are these: 10 µM unless noted.
The test system of a further assay is A498 renal. The conditions noted are these: 10 µM unless noted.
The test system of a further assay is HL-60(TB) leukemia. Conditions: 10 µM unless noted.
A further assay has as its system OVCAR-5 ovarian. The conditions noted are these: 10 µM unless noted.
The next assay deals with OVCAR-4 ovarian. The conditions noted are these: 10 µM unless noted.
The next assay deals with SK-OV-3 ovarian. The conditions noted are these: 10 µM unless noted.
The next assay relates to HS 578T breast. Conditions: 10 µM unless noted.
A further assay has as its system NCI/ADR-RES ovarian. The conditions noted are these: 10 µM unless noted.
The next assay deals with T-47D breast. The conditions noted are these: 10 µM unless noted.
In a further assay the test system is BT-549 breast. The conditions noted are these: 10 µM.

Compounds without any hit were thinned out: in the full panel of roughly 83,000, 20% have a hit.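 Cell lines were cultured in 96-well plates, exposed to a single compound concentration, and assessed for percent growth 48 hours later.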 Unmarked numbers belong to inactive results. The source made the active and inactive calls. The calls were made as follows: active = growth percent below 10; inactive = the rest.

With `O=C(CI)Nc1ccc(Br)cc1`, the growth with A549/ATCC NSCLC is 90.9%; in the assay with DU-145 prostate, 23.3%; in the assay on K-562 leukemia, -41.1% (active); in the assay with RXF 393 renal it was 26.5%; with SF-295 CNS, 98.2%; in the assay on UACC-257 melanoma it was 92.9%. Besides, the growth is -87.4% (active) with HT29 colon; 96.7% in the assay on SNB-75 CNS; 76.4% in the assay with SK-MEL-2 melanoma; -79.8% (active) with ACHN renal; -67.5% (active) in the assay with CAKI-1 renal; 142% in the assay with A498 renal. Moreover, the growth is 69.6% in the assay with HL-60(TB) leukemia; 94.9% with OVCAR-5 ovarian; 27.4% in the assay on OVCAR-4 ovarian; 101% with SK-OV-3 ovarian; 132% with HS 578T breast; 100% in the assay on NCI/ADR-RES ovarian. In addition, the growth with T-47D breast is 26.7%.

As for `CCCCN(CCCC)CC(O)c1ccccc1` (stereo unspecified), the growth was 104% in the assay on A549/ATCC NSCLC; 113% in the assay on DU-145 prostate; 103% in the assay with K-562 leukemia; 116% in the assay on RXF 393 renal; 103% in the assay on SF-295 CNS; 106% in the assay on UACC-257 melanoma. For the same molecule, the growth is 109% with HT29 colon; 91.5% with SNB-75 CNS; 115% in the assay with SK-MEL-2 melanoma; 102% with ACHN renal; 107% with CAKI-1 renal; 82.6% in the assay on A498 renal. Also, the growth in the assay with HL-60(TB) leukemia was 111%; in the assay with OVCAR-5 ovarian, 93.6%; with OVCAR-4 ovarian, 95.4%; in the assay on SK-OV-3 ovarian, 111%; in the assay with HS 578T breast, 97.5%; in the assay with NCI/ADR-RES ovarian it was 105%. For the same molecule, the values for the growth in the assay with T-47D breast and with BT-549 breast were 127% and 124%, respectively.

`COc1ccc(/C=C\c2cc(OC)c(OC)c(OC)c2)cc1N/C=C\C(=O)c1c[nH]c2ccccc12`: the growth is 28.4% in the assay with A549/ATCC NSCLC; 3.53% (active) in the assay with DU-145 prostate; 13.7% in the assay on K-562 leukemia; 29.2% in the assay with RXF 393 renal; -11.8% (active) in the assay with SF-295 CNS; 78.2% with UACC-257 melanoma. For the same molecule, the growth with HT29 colon is -3.93% (active); in the assay on SNB-75 CNS, 19.1%; in the assay on SK-MEL-2 melanoma it was 32.3%; with ACHN renal, 15%; with A498 renal, -13.6% (active); in the assay on HL-60(TB) leukemia, -11.4% (active). Besides, the growth with OVCAR-5 ovarian was 18.8%; in the assay on SK-OV-3 ovarian it was 12.9%; with HS 578T breast, 37.5%; in the assay with NCI/ADR-RES ovarian it was 0.644% (active); in the assay on T-47D breast, 81.7%; with BT-549 breast, 6.79% (active).

Regarding `C1CNC2CCCC2C1` (stereo unspecified), the growth in the assay on A549/ATCC NSCLC was 110%; with DU-145 prostate it was 107%; in the assay with K-562 leukemia it was 112%; in the assay on RXF 393 renal it was 93.1%; in the assay on SF-295 CNS, 104%; in the assay with UACC-257 melanoma it was 106%. Further, the growth with HT29 colon is 102%; in the assay on SNB-75 CNS, 86.3%; in the assay on SK-MEL-2 melanoma it was 106%; in the assay on ACHN renal, 103%; with CAKI-1 renal, 103%; with A498 renal it was 107%. In addition, the growth in the assay on HL-60(TB) leukemia was 117%; in the assay with OVCAR-5 ovarian it was 103%; in the assay on OVCAR-4 ovarian, 102%; with SK-OV-3 ovarian, 108%; in the assay on HS 578T breast, 111%; with NCI/ADR-RES ovarian, 109%. Also, the growth is 108% with T-47D breast and 102% in the assay on BT-549 breast.

Consider `C[CH2][Sn]([CH2]C)([CH2]C)[NH]S(=O)(=O)c1ccc(C)cc1`, for which the growth in the assay on A549/ATCC NSCLC was 102%; with DU-145 prostate it was 113%; in the assay with K-562 leukemia, 116%; with RXF 393 renal, 123%; with SF-295 CNS it was 104%; with UACC-257 melanoma, 105%. Also, the growth in the assay on HT29 colon was 116%; in the assay on SNB-75 CNS, 94.6%; in the assay with SK-MEL-2 melanoma, 119%; in the assay on CAKI-1 renal, 88.6%; in the assay on A498 renal it was 68%; with HL-60(TB) leukemia, 104%. The growth in the assay with OVCAR-5 ovarian was 114%; in the assay with OVCAR-4 ovarian, 103%; with SK-OV-3 ovarian it was 110%; in the assay on HS 578T breast it was 89.4%; in the assay on NCI/ADR-RES ovarian it was 104%; in the assay with T-47D breast, 100%.

As to `C1CN1c1nc(N2CC2)nc(N2CC2)n1`, the growth in the assay with A549/ATCC NSCLC was 59.8%; in the assay on DU-145 prostate, -1.22% (active); in the assay on K-562 leukemia, 26.4%; with RXF 393 renal it was 39%; in the assay on SF-295 CNS, 14.2%; in the assay with UACC-257 melanoma, 43.7%. Besides, the growth with HT29 colon was 44.9%; with SNB-75 CNS it was -17.6% (active); with SK-MEL-2 melanoma, 76.9%; in the assay on ACHN renal it was -29.7% (active); with CAKI-1 renal, 6.72% (active); with A498 renal, 57.9%. Also, the growth with HL-60(TB) leukemia is 0.901% (active); with OVCAR-5 ovarian, 64.5%; in the assay with OVCAR-4 ovarian, 44.6%; in the assay with SK-OV-3 ovarian, 38.1%; with HS 578T breast, 72.3%; in the assay with NCI/ADR-RES ovarian, 36.8%. The results for the growth with T-47D breast and in the assay on BT-549 breast were 26.7% and 46.1%, respectively.

Regarding `CC1(C)CC2(CC(C)(C)c3cc(O)c(O)cc32)c2cc(O)c(O)cc21`, the growth in the assay with A549/ATCC NSCLC is 97.2%; in the assay with DU-145 prostate, 98.8%; with RXF 393 renal, 85.8%; in the assay with SF-295 CNS, 96.1%; in the assay on UACC-257 melanoma it was 109%; in the assay with HT29 colon, 114%. The growth is 81.2% with SNB-75 CNS; 110% with SK-MEL-2 melanoma; 96.1% in the assay on ACHN renal; 92.3% in the assay on CAKI-1 renal; 99.4% with A498 renal; 104% in the assay on HL-60(TB) leukemia. Also, the growth is 93% in the assay with OVCAR-5 ovarian; 82% with OVCAR-4 ovarian; 97.1% in the assay with SK-OV-3 ovarian; 89.2% with HS 578T breast; 103% in the assay with NCI/ADR-RES ovarian; 104% with T-47D breast. The growth in the assay on BT-549 breast was 111%.

As for `CCCCCN(CCCCC)CC(O)c1ccc(C)c(Cl)c1` (stereo unspecified), the growth in the assay with A549/ATCC NSCLC is 92.7%; with DU-145 prostate it was 118%; in the assay on K-562 leukemia it was 92.5%; with SF-295 CNS, 87%; with UACC-257 melanoma, 95.4%; with HT29 colon, 79%. Further, the growth was 90.9% in the assay on SNB-75 CNS; 101% in the assay on SK-MEL-2 melanoma; 92.7% with ACHN renal; 98.2% with CAKI-1 renal; 78.5% in the assay with A498 renal; 116% in the assay on HL-60(TB) leukemia. The growth with OVCAR-5 ovarian was 83.8%; with OVCAR-4 ovarian it was 105%; with SK-OV-3 ovarian, 94.3%; in the assay on HS 578T breast, 102%; in the assay on NCI/ADR-RES ovarian, 104%; in the assay with T-47D breast it was 91.2%. Moreover, in the assay on BT-549 breast, the growth is 107%.

Turning to `CNc1ccc(C(=O)CC(O)CCC(C)C2OC(=O)CC(O)CC(=O)CC(O)CC(O)CC(O)CC(O)CC3(O)CC(O)C(C(=O)OC)C(CC(O[C@@H]4O[C@H](C)[C@@H](O)[C@H](N)[C@@H]4O)/C=C/C=C/C=C/C=C/C=C/C=C/C=C/C2C)O3)cc1` (stereo partly specified), the growth in the assay on A549/ATCC NSCLC was -65% (active); in the assay on DU-145 prostate, -75.3% (active); in the assay on K-562 leukemia, 34.5%; in the assay with RXF 393 renal it was -20% (active); in the assay on SF-295 CNS, 20.2%; with UACC-257 melanoma, -79.7% (active). The growth in the assay on HT29 colon was -21.2% (active); in the assay on SNB-75 CNS, 42.6%; with SK-MEL-2 melanoma it was -8.57% (active); in the assay with ACHN renal, -79.5% (active); with CAKI-1 renal it was 2.61% (active); with A498 renal, -54.2% (active). Further, the growth with OVCAR-5 ovarian is -9.42% (active); in the assay on OVCAR-4 ovarian, -10.5% (active); in the assay on SK-OV-3 ovarian, 2.49% (active); in the assay with HS 578T breast, 6.91% (active); in the assay with NCI/ADR-RES ovarian it was -35.9% (active); in the assay with T-47D breast, -2.05% (active). Also, the growth in the assay with BT-549 breast is -16.8% (active).

With `O=C(Nc1ccc(S(=O)(=O)F)cc1)Oc1ccccc1`, the growth in the assay with A549/ATCC NSCLC was 97.2%; in the assay on DU-145 prostate, 103%; in the assay with K-562 leukemia it was 100%; in the assay with RXF 393 renal, 95.3%; with SF-295 CNS it was 96.8%; in the assay on UACC-257 melanoma, 111%. Besides, the growth was 102% in the assay with HT29 colon; 85.5% in the assay with SNB-75 CNS; 107% with SK-MEL-2 melanoma; 106% in the assay on ACHN renal; 105% in the assay with CAKI-1 renal; 97.6% with A498 renal. Further, the growth in the assay on HL-60(TB) leukemia is 105%; in the assay with OVCAR-5 ovarian it was 102%; with OVCAR-4 ovarian, 97%; with SK-OV-3 ovarian, 102%; with NCI/ADR-RES ovarian, 103%; in the assay with T-47D breast, 95.9%. The growth with BT-549 breast is 98.2%.
